In PubChem BioAssay (EPA / NIEHS) one finds AC50 and outcome data, which are given here for 19 compounds.

SMILES strings stand for the structures. “And” between values parts separate entries of the source, which are not always exact repeats. Equal entries are not always repeated. The source made the active and inactive calls. The calls were made as follows: active = hit-call score of the fitted dose curve at least 0.9, where 1 is the maximum; inactive = score below 0.9.

A short description of assay [1]: ATG_PXRE_CIS: Attagene CIS-FACTORIAL HepG2 Assay for human Pregnane X Receptor Element (PXRE) (AID 2282957). As to conditions: HepG2 Attagene CIS-FACTORIAL PXRE reporter, mRNA; actives raise or lower the signal. In short, it runs like this: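 Transfect HepG2 with MRTUs (cis promoter elements); dose chemical, incubate 24 h; isolate RNA, RT with oligo(dT), PCR, 6-FAM label, HpaI cut, CE. Gain/loss fit vs DMSO.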

A short description of assay [2]: ATG_PPRE_CIS: Attagene CIS-FACTORIAL HepG2 Assay for human Peroxisome Proliferator-activated Response Element (PPRE) (AID 2282958). The note with it: HepG2 PPRE cis-element reporter, Attagene transcription factor profiling; actives raise or lower the signal. In short, it runs like this: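 Measured endpoint: PPRE-controlled reporter mRNA, detected by RT-PCR and capillary electrophoresis fluorescence, from transiently transfected HepG2 cells 24 h after dosing. Curves fitted in both directions using DMSO baseline.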

Assay [3] can be described thus: ATG_RORE_CIS: Attagene CIS-FACTORIAL HepG2 Assay for human RAR-related Orphan Receptor Element (RORE) (AID 2282959). The note with it: HepG2 Attagene cis-factorial RORE reporter, mRNA; actives raise or lower the signal. Summed up: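 Transiently transfected HepG2 reporter cells were treated 24 h. Reporter transcripts were detected by RT-PCR and capillary electrophoresis, with bidirectional fitting against DMSO.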

Assay [4] in a line: ATG_Sox_CIS: Attagene CIS-FACTORIAL HepG2 Assay for human SRY-box transcription factor (SOX) (AID 2282960). As to conditions: HepG2 Attagene cis-factorial SOX reporter, mRNA; actives raise or lower the signal. Summed up:
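Gain- or loss-of-signal endpoint, fitted bidirectionally with DMSO as negative control. Based on reporter mRNA from transfected HepG2 cells harvested 24 h post-treatment and quantified via RT-PCR and capillary electrophoresis.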

The target in assay [5] is Transcription factor Sp1 (Homo sapiens) (UniProt P08047). Nature of the assay: ATG_Sp1_CIS: Attagene CIS-FACTORIAL HepG2 Assay for human Specificity Protein 1 (Sp1) (AID 2282961). The note with it: HepG2 Sp1 cis-reporter transcription, actives raise or lower the signal. In short, it runs like this:
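Endpoint reflects endogenous Sp1 transcriptional activity, not an exogenous fusion protein: HepG2 cells with transfected cis-regulated reporters, 24 h dosing, RT-PCR/capillary electrophoresis mRNA read-out, DMSO-normalised bidirectional fit.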

A short description of assay [6]: ATG_SREBP_CIS: Attagene CIS-FACTORIAL HepG2 Assay for human Sterol Regulatory Element Binding (SREBP) (AID 2282962). The note with it: HepG2 Attagene cis-factorial SREBP reporter, mRNA; actives raise or lower the signal. In short, it runs like this:
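HepG2 cells transiently transfected with multiplexed cis-element reporter units report endogenous transcription factor activity. After 24 h of chemical exposure, reporter mRNA was quantified by RT-PCR, 6-FAM labelling, HpaI digestion and capillary electrophoresis; bidirectional fits used DMSO as baseline.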

The target of assay [7] is Signal transducer and activator of transcription 3 (Homo sapiens) (UniProt P40763). Description: ATG_STAT3_CIS: Attagene CIS-FACTORIAL HepG2 Assay for human Signal Transducer and Activator of Transcription 3 (STAT3) (AID 2282963). As to conditions: HepG2, Attagene cis-factorial STAT3 reporter transcription; actives raise or lower the signal. Summed up:
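Endogenous STAT3-responsive cis-element activity was read in transiently transfected HepG2 cells after 24 h treatment. Reporter transcripts were quantified via RT-PCR and capillary electrophoresis, with DMSO as negative control and bidirectional curve fitting.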

Assay [8] is described as follows: ATG_TA_CIS: Attagene CIS-FACTORIAL HepG2 Assay for human TA Basal Promoter (AID 2282964). The note with it: HepG2 Attagene CIS-factorial TA basal promoter reporter; actives raise or lower the signal. In short, it runs like this:
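Transient MRTU transfection of HepG2 preceded 24 h compound exposure. Reporter mRNA levels were then read by RT-PCR with capillary electrophoresis, and this background-control endpoint was fitted bidirectionally to DMSO.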

Assay [9] in a line: ATG_TCF_b_cat_CIS: Attagene CIS-FACTORIAL HepG2 Assay for human T-Cell-Factor with beta-catenin (TCF/b-cat) (AID 2282965). As to conditions: HepG2 TCF/beta-catenin cis-reporter transcription, actives raise or lower the signal. In short, it runs like this: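 Endogenous transcription factor activity is captured through cis-promoter reporter constructs transiently introduced into human HepG2 liver cells. Induced reporter mRNA is measured after 24 h and fitted bidirectionally relative to DMSO.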

The nature of assay [10]: ATG_TAL_CIS: Attagene CIS-FACTORIAL HepG2 Assay for human TAL Basal Promoter (AID 2282966).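 Also: background control endpoint measuring basal TAL promoter reporter mRNA not a specific factor.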 As to conditions: HepG2 Attagene cis-factorial TAL promoter reporter; actives raise or lower the signal. In short, it runs like this: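 Fluorescence of labelled reporter cDNA fragments, resolved by capillary electrophoresis, gave the readout. Human HepG2 liver cells carried transiently transfected cis-element reporter units and were treated for 24 hours; activity was fitted bidirectionally against DMSO.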

Chain of Transcription factor Sp1 (Homo sapiens) (P08047 whole entry, looked up, the tested form may be a part): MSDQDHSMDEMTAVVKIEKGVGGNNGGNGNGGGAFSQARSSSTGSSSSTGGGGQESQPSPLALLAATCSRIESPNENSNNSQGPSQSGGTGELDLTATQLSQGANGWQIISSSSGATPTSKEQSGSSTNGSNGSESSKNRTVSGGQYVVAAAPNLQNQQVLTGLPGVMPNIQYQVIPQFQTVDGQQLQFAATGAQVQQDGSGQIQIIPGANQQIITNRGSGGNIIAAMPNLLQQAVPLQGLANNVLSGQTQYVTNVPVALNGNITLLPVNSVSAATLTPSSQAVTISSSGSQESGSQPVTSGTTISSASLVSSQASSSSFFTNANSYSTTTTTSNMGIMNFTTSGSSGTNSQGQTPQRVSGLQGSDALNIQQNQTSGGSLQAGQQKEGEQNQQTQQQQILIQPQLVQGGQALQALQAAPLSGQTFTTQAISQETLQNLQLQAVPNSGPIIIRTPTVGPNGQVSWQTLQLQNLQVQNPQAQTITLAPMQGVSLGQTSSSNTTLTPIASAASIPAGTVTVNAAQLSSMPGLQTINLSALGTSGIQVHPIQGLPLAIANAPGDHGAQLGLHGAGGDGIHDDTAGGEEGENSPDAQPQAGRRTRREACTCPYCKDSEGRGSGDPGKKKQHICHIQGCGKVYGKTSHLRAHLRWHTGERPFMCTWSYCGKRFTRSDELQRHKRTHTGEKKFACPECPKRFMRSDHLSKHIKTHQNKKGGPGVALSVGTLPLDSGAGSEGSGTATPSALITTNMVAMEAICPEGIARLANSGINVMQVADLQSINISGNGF
Chain of Signal transducer and activator of transcription 3 (Homo sapiens) (P40763 whole entry, looked up): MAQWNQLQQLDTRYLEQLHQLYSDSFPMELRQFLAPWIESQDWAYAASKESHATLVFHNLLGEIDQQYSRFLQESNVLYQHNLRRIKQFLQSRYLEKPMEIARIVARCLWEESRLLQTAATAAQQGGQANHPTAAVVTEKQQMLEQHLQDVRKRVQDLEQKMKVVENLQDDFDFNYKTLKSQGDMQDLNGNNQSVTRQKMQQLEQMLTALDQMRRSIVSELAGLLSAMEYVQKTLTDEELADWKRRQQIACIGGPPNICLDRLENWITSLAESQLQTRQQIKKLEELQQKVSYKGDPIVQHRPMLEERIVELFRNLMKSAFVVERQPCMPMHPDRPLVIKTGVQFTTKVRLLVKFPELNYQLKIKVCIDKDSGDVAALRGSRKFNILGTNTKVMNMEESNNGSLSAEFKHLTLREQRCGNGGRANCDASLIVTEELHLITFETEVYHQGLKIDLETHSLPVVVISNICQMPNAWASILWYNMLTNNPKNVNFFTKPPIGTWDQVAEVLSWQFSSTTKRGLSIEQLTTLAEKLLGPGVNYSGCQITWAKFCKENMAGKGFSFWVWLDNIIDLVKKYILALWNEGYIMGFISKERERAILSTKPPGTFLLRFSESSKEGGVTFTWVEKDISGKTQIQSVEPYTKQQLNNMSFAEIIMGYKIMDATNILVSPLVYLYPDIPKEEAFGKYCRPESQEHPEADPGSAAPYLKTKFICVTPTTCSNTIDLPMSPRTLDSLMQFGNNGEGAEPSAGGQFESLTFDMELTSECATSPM

As for `CON=C(C(=O)OC)c1ccccc1CON=C(C)c1cccc(C(F)(F)F)c1`, the AC50 (commonly the concentration at which the activity in the assay is half-maximal) is 32.1 µM (active) in assay [1] and 13 µM (active) in assay [10]. The call in [2], in assay [3], in assay [4], in assay [5], in assay [6] and in assay [7] was inactive. In addition, the call in assay [8] and in assay [9] was inactive.

For the compound `COP(=O)(OC)OC(Br)C(Cl)(Cl)Br` (centres undefined), the outcome in assay [1], in [2], in assay [3], in assay [4], in [5] and in assay [6] was inactive. Moreover, the compound was classed as inactive in [8], in assay [9] and in assay [10].

Regarding `CC(C)N(C(=O)SCC(Cl)=C(Cl)Cl)C(C)C`, the AC50 in [1] was 3.05 µM (active); in assay [6], 29.1 µM (active). Also, the call in assay [3], in assay [4], in assay [5], in assay [8], in assay [9] and in [10] was inactive.

Regarding `CCC(CC)Nc1c([N+](=O)[O-])cc(C)c(C)c1[N+](=O)[O-]`, the AC50 in [1] is 5.39 µM (active). Moreover, the result in assay [2], in assay [3], in [4], in assay [5], in [6] and in [8] was inactive. For the same compound, the compound was classed as inactive in [9] and in [10].

Turning to `CCCSP(=O)(OCC)SCCC`, the AC50 in assay [1] is 15.2 µM (active). Moreover, the compound was classed as inactive in assay [3], in [4], in [5], in assay [6], in [7] and in assay [8]. The outcome in assay [9] and in assay [10] was inactive.

`C[Si](Cn1cncn1)(c1ccc(F)cc1)c1ccc(F)cc1`: the AC50 is 3.52 µM (active) in assay [1]; 43.1 µM (active) in [2]; 18.7 µM (active) in assay [3]; 13.9 µM (active) in [6]; 50 µM (active) in assay [8]. For the same compound, the result in assay [4], in assay [5], in [9] and in [10] was inactive.

`CNC(=O)ON=C(C)SC`: the outcome in [1], in [2], in [3], in assay [4], in assay [5] and in [6] was inactive. For the same compound, the result in assay [8], in [9] and in assay [10] was inactive.

As for `COc1cc(OC)nc(Sc2cccc(Cl)c2C(=O)O)n1`, the outcome in [1], in [3], in [4], in assay [5], in assay [6] and in assay [8] was inactive. Moreover, the outcome in assay [9] and in [10] was inactive.

Regarding `CN(C)[C@@H]1C(=O)C(C(N)=O)=C(O)[C@@]2(O)C(=O)C3=C(O)c4c(O)cccc4[C@@](C)(O)[C@H]3[C@H](O)[C@@H]12`, the AC50 in assay [1] is 65 µM (active) and 26.5 µM (active) and 34.9 µM (active). Besides, the compound was called inactive in [4], in assay [5], in [6], in [7], in [8] and in [9]. Further, the compound was classed as inactive in assay [10].

Take `CC(C)[C@H](C(=O)O[C@H](C#N)c1cccc(Oc2ccccc2)c1)c1ccc(Cl)cc1`: the AC50 in assay [1] is 1.04 µM (active). Moreover, the outcome in [2], in assay [3], in assay [4], in assay [5], in [6] and in [8] was inactive. Also, the call in assay [9] and in [10] was inactive.

`Nc1nc(N)nc(NC2CC2)n1`: the call in assay [1], in [3], in assay [4], in assay [5], in [6] and in assay [7] was inactive. Further, the outcome in assay [8], in assay [9] and in [10] was inactive.

As for `CCc1cccc(C)c1N(C(=O)CCl)C(C)COC` (centres undefined), the AC50 in assay [1] was 0.603 µM (active). The compound was classed as inactive in assay [4], in assay [5], in assay [6], in [8], in assay [9] and in assay [10].

In the case of `COc1ccc(C(=CC(=O)N2CCOCC2)c2ccc(Cl)cc2)cc1OC`, the AC50 in [1] was 5.15 µM (active); in assay [2], 21.8 µM (active); in assay [3] it was 5.72 µM (active). Moreover, the compound was called inactive in assay [4], in assay [5], in [6], in [8], in assay [9] and in assay [10].

With `CCCSP(=O)(OCC)Oc1ccc(Br)cc1Cl` (centres undefined), the AC50 in assay [1] is 3.04 µM (active); in assay [6], 1.31 µM (active). Also, the call in assay [2], in [3], in assay [4], in assay [5], in [8] and in [9] was inactive. For the same compound, the outcome in assay [10] was inactive.

For `CSc1nnc(C(C)(C)C)c(=O)n1N`, the compound was classed as inactive in [1], in assay [3], in assay [4], in assay [5], in [6] and in assay [8]. For the same compound, the compound was called inactive in assay [9] and in assay [10].

As to `CNC(=O)ON=C(SC)C(=O)N(C)C`, the values for the AC50 in assay [1] and in assay [6] were 29.3 µM (active) and 50 µM (active), respectively. The outcome in [2], in assay [3], in assay [4], in assay [5], in assay [8] and in assay [9] was inactive. The outcome in assay [10] was inactive.

As for `CC[C@H](C)[C@H]1O[C@]2(C=C[C@@H]1C)C[C@@H]1C[C@@H](C/C=C(\C)[C@@H](O[C@H]3C[C@H](OC)[C@@H](O[C@H]4C[C@H](OC)[C@@H](NC)[C@H](C)O4)[C@H](C)O3)[C@@H](C)/C=C/C=C3\CO[C@@H]4[C@H](O)C(C)=C[C@@H](C(=O)O1)[C@]34O)O2`, the compound was called inactive in assay [1], in [3], in assay [4], in assay [5], in assay [6] and in assay [8]. Moreover, the result in [9] and in assay [10] was inactive.

Take `CCc1cnc(C2=NC(C)(C(C)C)C(=O)N2)c(C(=O)O)c1` (centres undefined): the outcome in [1], in [2], in assay [3], in assay [4], in assay [5] and in assay [6] was inactive. Besides, the result in assay [8], in assay [9] and in assay [10] was inactive.

As to `C#CC(C)(C)NC(=O)c1cc(Cl)cc(Cl)c1`, the results for the AC50 in assay [1] and in assay [6] were 7.44 µM (active) and 50 µM (active), respectively. For the same compound, the compound was classed as inactive in assay [3], in assay [4], in assay [5], in [8], in assay [9] and in [10].
